PINK1 modulator: modulators of PINK1 expression. AID 624263. PINK1 immunofluorescence, high-content cytometry, 24 h. actives 0.2% (n = 410,000). Potency, µM (top dose mostly 76.6 µM), inactives show at the top dose activation (PINK1 increase), actives largely listed as activators; active = well fitted activation curve with a large enough effect; inconclusive = small, poorly fitted or top-dose-only effect; cell line not stated here; note: potency is the fitted concentration of half-maximal effect; % of control where 0% means no effect; nearly all actives have a fitted effect of over 65% in size
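Compound titrations (5 concentrations, 24 h) on a stable cell line; DMSO and CCCP controls. Endpoint: fixed-cell PINK1 immunofluorescence with mitochondrial, cell and nuclear markers, scanned by microplate cytometer.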
TCR act: T cell receptor activation. primary human leukocytes, anti-CD3, IL-2 HTRF, 48 h. Potency, µM (doses to about 9.22 µM), without a hit: top-dose activation of IL-2 secretion, hits mostly activators. 330,000 tested, under 10 active. AID 504894; note: % of control where 0% means no effect
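IL-2 release read by HTRF sandwich (Eu cryptate donor, d2 acceptor, 665 nm emission) after 48 hr exposure of primary human leukocytes to compound together with anti-CD3 beads in the absence of co-stimulatory signals.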
BRCA1 expr up: increases BRCA1 expression. MCF7-BRCA1-FFLuc reporter, luminescence, 48 h; response scale: scaled: vehicle 0%, 10 µM genistein 100%. Potency, µM (titrated, usually from 46.1 µM), for inactives: top-dose activation, most hits filed as activators. actives 1.1% (n = 380,000). AID 624202; note: potency is the fitted concentration of half-maximal effect; nearly all actives have a fitted effect of over 80% in size
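MCF7 cells carrying a BRCA1-firefly luciferase reporter (2000 cells/well, phenol-red free MEM) were attached for 2 h at 37 °C, then given compounds for 48 h. Luminescence was read 15 min after luciferase reagent; activity normalized to genistein (10 microM) and DMSO.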
Akt phos inh: Akt phosphorylation inhibition; Neuro2A IGF-stimulated pAkt S473 HTRF, 20 min; hits give low values; activity change, % for hits at 50 µM; actives 0.32% (n = 360,000); AID 651550; in the data active = activity change below about -80%; inconclusive = mostly about -51% to -80%; note: % is set by controls: 0 for no effect and ±100 for the full control effect
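Single-point screen (50 µM final compound) in Neuro2A cells stimulated 20 min with 6 nM IGF at 37 deg C. After lysis, Ser473-phosphorylated Akt read by HTRF (ex 330 nm, em 615/665 nm) as the 665/615 ratio.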
Active calls of the source: *; i = inactive; ? = inconclusive; . = no result shown; [ ] = dose if it differs, or a comment. Compounds with a hit are over-represented: about 1.5% of the library has one in this group of screens. Unless noted, calls come from the whole dose curve; as a rule, active = well fitted curve in the direction sought with a large enough effect; inconclusive = small, poorly fitted or top-dose-only effect, or another doubt; inactive = no such curve, though single readings can be large; an effect the other way counts as inactive or inconclusive.

SMILES | PINK1 modulator | TCR act | BRCA1 expr up | Akt phos inh
COc1ccc(C(=O)Nc2cnc(NC(=O)c3cccs3)cc2C)cc1 | -1.5% | -5.2% | 7.08µM* | i
COc1cc(=O)n2c(c1C(=O)N(C)Cc1cscn1)CCN(Cc1c(C)[nH]c3ccccc13)CC2 | 1.3% | . | . | .
CC(C)c1c(C(=O)N2CCCCC2c2cccnc2)cnn1-c1nccc(-c2cccs2)n1 (centres undefined) | -0.2% | . | . | .
CSc1ccc(CNc2ccccn2)cc1 | -4.0% | 2.6% | 10µM* | i
OC1(c2cccnc2)CCN(Cc2ccc3c(c2)CN(Cc2cc(F)ccc2F)CCO3)CC1 | -1.1% | . | . | .
COc1ccc(C(C(=O)NC2CCCC2)N(C(=O)c2snc(-c3ccc(F)cc3)c2N)c2ccc(OC)cc2)cc1 (centres undefined) | -4.0% | -3.7% | 3.9% | i
O=C(NCc1ccco1)c1ccc(Cl)c(S(=O)(=O)Nc2ccccc2)c1 | 1.9% | 1.8% | -7.1% | i
Cc1ccc2nc(-c3ccc(N4C(=N)SC5CS(=O)(=O)CC54)cc3)sc2c1 (centres undefined) | 4.5% | -8.1%[46.1 µM] | 8.91µM* | i
CO[C@H]1[C@H](NC(=O)c2ccco2)c2ccccc2C12CCN(Cc1cnn(-c3ccccc3)c1)CC2 | -0.1% | . | . | .
CCNC(=S)N/N=C/c1cccc(C)c1 | 1.3% | 1.2%[46.1 µM] | 10µM* | i
CCOc1ccc(C(=S)NC2CCCCC2)cc1 | 2.1%[38.3 µM] | 0.0% | 10µM* | i
CCOC(=O)C1CCN(C(=O)Nc2ccc(OC(F)(F)F)cc2)CC1 | 0.0% | 6.2% | 12.6µM* | i
Clc1ccc(-c2csc(N3CCOCC3)n2)cc1 | 1.4% | 3.7% | 7.08µM* | i
COc1ccccc1NC(=S)N/N=C/c1cccc(C)c1 | 9.9% | 0.0%[46.1 µM] | -25.0% | i
COCC(=O)Nc1cc(C(=O)N2CCCC(C(C)=O)C2)cc2nc(-c3ccccc3)n(C)c12 (centres undefined) | 0.2% | . | . | .
COc1ccc(CCC(=O)Nc2cc(Cl)ccc2N2CCN(C)CC2)cc1 | 8.1% | 0.7% | -29.5% | -107.1%*
O=C(c1cc(-c2ccccc2Cl)nc2ccc(Br)cc12)N1CCN(c2ccccn2)CC1 | 1.7% | -3.6% | -83.0% | i
O=C(Oc1ccc2c(c1)OCO2)c1ccc(Br)c(S(=O)(=O)N2CCOCC2)c1 | 11.2µM* | . | 14.0% | i
CC(C)C(=O)Nc1ccc(C(=O)c2ccccc2)cc1 | 4.4%[38.3 µM] | -1.1%[46.1 µM] | 11.2µM* | i
Cc1ncc(-c2ccc(F)cc2)c(C2CCCN(Cc3cccc(O)c3)C2)n1 (centres undefined) | 0.9% | . | . | .
CCCOC(=O)c1ccc(NC(=O)c2cnccn2)cc1 | 1.4% | -0.8% | 10µM* | i
CC(=O)N1CCC2(CC1)CN(c1ccccn1)C2 | 0.7% | . | . | .
Cc1cc(C)cc(N2C(=O)C3C4C=CC(C4)C3C2=O)c1 (centres undefined) | 0.1% | -4.4% | 13.3% | -104.5%*
COc1ccc(N2CSC3=C(C#N)C(c4cc(OC)c(OC)cc4OC)CC(=O)N3C2)c(OC)c1 (centres undefined) | -0.6% | -33.7% | -25.4% | i
CC(C)Cc1ccc(-c2ccc3nccn3c2)cc1 | -1.4% | . | 14.1µM* | i
SMILES | PINK1 modulator | TCR act | BRCA1 expr up | Akt phos inh
Cc1ccc(C)c(Oc2cc(NC(=O)CCCn3nc(C)c([N+](=O)[O-])c3C)cc([N+](=O)[O-])c2)c1 | 44.7µM* | 2.2%[46.1 µM] | -86.6% | i
CC(=O)Nc1nc(COc2ccc3ccccc3c2)cs1 | . | -1.6% | 42.6%[1.84 µM] | .
O=C(NCCc1ccccc1)c1ccc2c(c1)OCCCO2 | -0.2% | 7.9% | -109.6% | i
Oc1[nH]c2ccccc2c1N=Nc1c(F)c(F)c(Cl)c(F)c1F | ? | 6.5% | -17.7% | i
c1ccc2sc(N3CCCCC3)nc2c1 | 2.9% | -1.0% | 4.47µM* | i
O=C(NC1CCCCC1)C(=S)NCCc1ccccc1 | 4.1% | 4.2% | 11.2µM* | i
Cc1ccc2nc(-c3ccc(N)cc3)sc2c1 | 1.8% | -2.4% | -64.1% | i
Cc1ccc(-c2cc(C(=O)NCCN3CCOCC3)no2)cc1 | . | . | 28.7% | i
COc1ccccc1-c1ccnc(-n2ncc(C(=O)NC3CCCN(Cc4ccccc4)C3)c2C)n1 (centres undefined) | -0.1% | . | . | .
CCC(=O)N1CCN(c2ccc(Cl)cc2NC(=O)Cc2ccc(Cl)cc2)CC1 | -4.8%[38.3 µM] | . | -33.5% | -84.7%*
CCOC(=O)c1ccc2ncc(-c3ccccc3)nc2c1 | 2.9% | -1.9% | 12.6µM* | i
CCCCc1ccc(NC(=O)CSc2nc3ccccc3nc2N2CCCCC2)cc1 | 1.9% | . | . | .
COc1ccccc1C1CN(Cc2cccc3nccnc23)Cc2ccccc2O1 (centres undefined) | -0.1% | . | . | .
Cc1cccc(NC(=O)c2ccc3c(c2)CCN3S(C)(=O)=O)c1 | -0.3% | 2.2% | ? | i
CCC(=O)Nc1ccc(NC(=O)c2ccco2)cc1 | -2.2%[38.3 µM] | 2.8% | 2.51µM* | i
Cc1ccc(F)cc1CNC(=O)c1sc2ncnc(NCC3CCCO3)c2c1C (centres undefined) | 0.9% | . | . | .
Cc1noc(C)c1C(=O)Nc1nc2ccccc2s1 | 5.5% | -8.9% | 6.31µM* | i
COc1cc(=O)n2c(c1C(=O)N(C)Cc1nonc1C)CCN(Cc1cccc3ccccc13)CC2 | -0.5% | . | . | .
CCOc1ccccc1N(CC(=O)Nc1ccc(S(=O)(=O)N2CCOCC2)cc1)S(=O)(=O)c1ccccc1 | 4.1% | 4.3% | -14.1% | -127.3%*
CCN(CC)C(=O)CSC(=Nc1ccccc1F)NC#N | 0.0% | -2.9% | 11.2µM* | i
O=C(COc1cccc(Cl)c1Cl)Nc1ccc2c(c1)CCC2 | 8.9% | -3.3%[46.1 µM] | -5.6% | i
Cn1cccc1C(=O)C(=O)Nc1ccc(F)c(F)c1 | -0.3% | 1.3% | 5.62µM* | i
CC(C)(C)c1ccc(N/N=C(\C#N)S(=O)(=O)C(C)(C)C)cc1 | 39.8µM* | 6.8% | -49.1% | i
O=C1c2ccccc2NC(c2ccccc2O)N1c1ccc(F)cc1 (centres undefined) | -1.3% | -1.0% | 3.98µM* | i
CCC(=O)Nc1ccc(NC(=O)c2ccco2)c(OC)c1 | -0.1% | -0.3% | 85.9% | i
SMILES | PINK1 modulator | TCR act | BRCA1 expr up | Akt phos inh
O=C(NCCc1ccccc1)C(=O)NC1CCCCC1 | 1.4%[38.3 µM] | -17.9% | 3.98µM* | i
Clc1ccccc1Nc1ncnc2c1nc1n2CCCCC1 | 1.0% | . | ? | .
COc1cc(/C=C(/C#N)c2nc3ccccc3[nH]2)ccc1Oc1ncccc1[N+](=O)[O-] | 7.94µM* | . | -38.5% | i
Cc1cc(C(=O)NCC2CCC3(CCN(Cc4ccc(-c5ccccc5)cc4)CC3)O2)n(C)n1 (centres undefined) | 0.5% | . | . | .
CN1CCN(CCOc2ccc(-c3ccccc3)cc2)CC1 | 1.4% | 2.9% | 7.94µM* | i
CCC(=O)N1CCN(c2ccccc2NC(=O)Cc2ccc(Cl)cc2)CC1 | -3.8%[38.3 µM] | 0.1% | -7.9% | i
COC(=O)C1CCCCN1Cc1ccc2c(c1)CN(C(=O)c1csc(-c3cccs3)n1)CCO2 (centres undefined) | -0.6% | . | . | .
c1ccc(CCSc2ncnc3nc[nH]c23)cc1 | 0.9% | 0.2%[46.1 µM] | 3.16µM* | i
Nc1ccc(OCc2ccccc2)cc1 | 2.4% | -3.6%[46.1 µM] | ? | i
CCOC(=O)C1=C(N)Oc2c(oc(CO)cc2=O)C1c1c(F)cccc1Cl (centres undefined) | 0.3% | -7.6% | 0.0% | -108.9%*
